TDP1 cell noCPT = qHTS for Inhibitors of human tyrosyl-DNA phosphodiesterase 1 (TDP1): qHTS in cells in absence of CPT; Potency, µM (doses to about 46.2 µM), without a hit: at the highest dose activity change, negative = growth inhibition, most hits filed as inhibitors; DT40 Tdp1-/- hTDP1 cells, no CPT, ATP luminescence, 48 h; 420,000 tested, 15% active; AID 686978, 2013; note: potency is the fitted concentration of half-maximal effect; nearly all actives have a fitted effect of over 55% in size
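Chicken DT40 Tdp1-/- cells complemented with human TDP1, screened without camptothecin (DMSO vehicle only), 400 cells/well. Compounds pin-transferred, cells incubated at 37 °C for at least 48 hr. Growth read as ATP-dependent luminescence (CellTiter-Glo, 30 min at RT).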
DT40 TDP1 CPT = growth inhibition of DT40 Tdp1-/-;hTDP1 cells with camptothecin (screen for TDP1 inhibitors) | chicken DT40 Tdp1-/-;hTDP1 cells + 20 nM CPT, ATP luminescence, 48 h | Potency, µM (highest dose often 46.2 µM), for inactives: top-dose activity change, negative = growth inhibition, most hits filed as inhibitors | 420,000 tested, 12% active; note: potency is the fitted concentration of half-maximal effect; nearly all actives have a fitted effect of over 55% in size
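Chicken DT40 Tdp1-/- cells stably complemented with human TDP1 were seeded at 400 cells/well in medium containing 20 nM camptothecin, exposed to pin-transferred compounds, and grown at 37 °C for at least 48 hr. Viability was read as ATP luminescence.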
Gal4-VP16 FLuc = counter-screen for ROR gamma inhibitors: Gal4-VP16 reporter; Drosophila S2 Gal4-VP16 UAS-luciferase, luminescence, 20 h; Potency, µM (top dose mostly 53.6 µM), without a hit: at the top dose activity, negative = inhibition, hits mostly inhibitors; 310,000 tested, 3.5% active; AID 2546;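 note: Gal4-VP16 expression switched on by copper sulfate through the metallothionein promoter; potency is the fitted concentration of half-maximal effect; nearly all actives have a fitted effect of over 50% in size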
IL-1B inflam inh = blocks inflammasome-driven IL-1 beta release | THP-1 LPS/ATP IL-1B secretion, AlphaLISA, 16 h; stronger effect = lower value | activity change, % at 57.5 µM | 360,000 tested, 4.7% active | AID 743279; in the data active = activity change below about -50%; inconclusive = mostly about -30% to -49%
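THP-1 cells pretreated 1 hr with compounds (up to 57.5 uM final), then stimulated with LPS (250 ng/mL final) plus ATP (1.25 mM final); secreted IL-1B measured by AlphaLISA after 16 hr, decreased signal indicating inhibition.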
RORgamma inh = ROR gamma (mouse) transcription inhibition | P51450 | Drosophila S2 Gal4-RORgamma UAS-luciferase reporter, 20 h | Potency, µM (top dose mostly 53.6 µM), inactives show top-dose activity change, negative = inhibition, actives largely listed as inhibitors | 310,000 tested, 5.4% active; note: potency is the fitted concentration of half-maximal effect; nearly all actives have a fitted effect of over 60% in size
Target sequence (P51450 whole entry, looked up, the tested form may be a part): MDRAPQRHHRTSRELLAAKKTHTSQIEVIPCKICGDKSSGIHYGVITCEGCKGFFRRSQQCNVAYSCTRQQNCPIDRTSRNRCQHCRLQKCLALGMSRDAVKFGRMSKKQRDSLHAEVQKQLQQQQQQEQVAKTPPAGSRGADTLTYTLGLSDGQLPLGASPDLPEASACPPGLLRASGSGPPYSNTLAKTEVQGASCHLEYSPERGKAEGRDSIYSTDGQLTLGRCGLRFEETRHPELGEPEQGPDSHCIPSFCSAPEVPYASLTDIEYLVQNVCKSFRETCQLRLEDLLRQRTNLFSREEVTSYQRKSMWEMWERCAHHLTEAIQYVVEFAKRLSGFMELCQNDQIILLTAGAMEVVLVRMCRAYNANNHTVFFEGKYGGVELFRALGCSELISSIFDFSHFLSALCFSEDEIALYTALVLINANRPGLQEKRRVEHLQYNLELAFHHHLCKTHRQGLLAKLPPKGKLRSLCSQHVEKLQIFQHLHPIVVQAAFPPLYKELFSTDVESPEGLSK
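Stable Schneider cell line, Gal4 DNA-binding domain fused to ROR gamma, UAS-luciferase. Cmpd 1 hr RT → CuSO4 700 uM final → 20 hr RT → luciferase reagent 10 min → luminescence.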
LDHA block = blocks human lactate dehydrogenase A; purified LDHA, NADH/diaphorase-resazurin fluorescence; stronger effect = lower value; activity change, % (values are at about 110 or 230 µM); 480,000 tested, 0.15% active; in the data active = activity change below about -30%; inconclusive = mostly about -25% to -30%;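 note: plate controls were DMSO wells for no effect and wells without enzyme for full effect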
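LDH5 2 nM; NADH 0.06 mM, pyruvate 0.2 mM; 200 mM Tris pH 7.4, EDTA, Tween-20; 5 min RT. Detection: diaphorase 0.133 mg/mL + resazurin 37 µM, fluorescence ex540/em590 at 0 and 20 min; normalized to enzyme-free and DMSO wells.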
Starred values were filed as active, the others as inactive; [ ] = dose if it differs, or a comment. Compounds with a hit are over-represented: about 18% of the library has one in this group of screens. Unless noted, calls come from the whole dose curve; as a rule, active = well fitted curve in the direction sought with a large enough effect; inconclusive = small, poorly fitted or top-dose-only effect, or another doubt; inactive = no such curve, though single readings can be large; an effect the other way counts as inactive or inconclusive. Unless noted, % is set by controls: 0 for no effect and ±100 for the full control effect.

`O=[N+]([O-])c1ccc(C=Nc2cccc3ccccc23)s1` gave TDP1 cell noCPT 21µM*, DT40 TDP1 CPT 21µM*, Gal4-VP16 FLuc inconclusive, IL-1B inflam inh -97*, RORgamma inh inconclusive and LDHA block 42.
Screening Cc1cc(S(=O)(=O)Nc2ccc3cn[nH]c3c2)c(C)cc1Cl returned TDP1 cell noCPT 4.6µM*, DT40 TDP1 CPT -30%, Gal4-VP16 FLuc -10%, IL-1B inflam inh 16, RORgamma inh 31% and LDHA block -8.
`Cc1ccc(Nc2ccc(C)cc2)cc1` gave LDHA block 11.
Screening O=C(CSC1=NCCS1)Nc1cccc2ccccc12 returned TDP1 cell noCPT 16µM*, DT40 TDP1 CPT inconclusive, Gal4-VP16 FLuc 2%, IL-1B inflam inh -5, RORgamma inh 20% and LDHA block -3.
For Cc1cc(C)cc(NC(=O)COC(=O)c2cccc(S(=O)(=O)N3CCc4ccccc43)c2)c1 the results were LDHA block 1.
`O=C(COC(=O)Cc1ccc(-c2ccccc2)cc1)NCc1ccc(F)cc1` gave TDP1 cell noCPT inconclusive, DT40 TDP1 CPT 6.5µM*, Gal4-VP16 FLuc 7%, IL-1B inflam inh -1, RORgamma inh 26% and LDHA block -8.
Screening COc1ccc(OCC(=O)Nc2ccc(N3CCOCC3)c(Cl)c2)cc1 returned TDP1 cell noCPT -2%, DT40 TDP1 CPT -20%, Gal4-VP16 FLuc 3%, IL-1B inflam inh -18, RORgamma inh -19% and LDHA block -1.
`CCc1ccc(OCC(O)Cn2cnc3cc(Cl)ccc3c2=O)cc1` (stereo unspecified) gave LDHA block -4.
`O=C(COc1ccccc1Cl)NCCCN1CCOCC1` gave TDP1 cell noCPT -9%, DT40 TDP1 CPT -2%, Gal4-VP16 FLuc 1%, IL-1B inflam inh 5, RORgamma inh -15% and LDHA block -5.
Screening CCCCOc1ccc(S(=O)(=O)NCc2csc(C)n2)cc1 returned TDP1 cell noCPT 23µM*, DT40 TDP1 CPT 13µM*, IL-1B inflam inh inconclusive, RORgamma inh -11%[0.365 µM] and LDHA block -3.
For CC(=O)N1CCc2c(sc3c2c(=O)n(-c2ccccc2)c(=O)n3CC(=O)c2ccccc2)C1 the results were TDP1 cell noCPT -29%, DT40 TDP1 CPT 25% and LDHA block -2.
N#Cc1c(NC(=O)c2ccnn2C(F)F)sc2c1CCC2 was read as LDHA block 10.
Cc1cc(Cl)ccc1NC(=O)CN1C(=O)CSc2ccc(S(=O)(=O)N(C)C)cc21 was read as TDP1 cell noCPT -28%, DT40 TDP1 CPT inconclusive and LDHA block -6.
For Cc1cc(NC(=O)c2oc3c(c2C)-c2[nH]ncc2CC3)ccc1Br the results were TDP1 cell noCPT 18µM*, DT40 TDP1 CPT inconclusive and LDHA block 39.
`CCOc1ccccc1NC(=O)C1=NN(C2CCS(=O)(=O)C2)C(=O)CC1` (stereo unspecified) gave LDHA block -9.
For Cc1ccc(CNC(=O)c2c3c(nc4ccccc24)C(=O)N(C2CCCCC2)C3)cc1 the results were TDP1 cell noCPT 16µM*, DT40 TDP1 CPT inconclusive and LDHA block -7.
Screening CCCc1cc(=O)[nH]c(SCc2nc(-c3ccc(OC)c(OC)c3)no2)n1 returned LDHA block -1.
Screening COc1ccc(CC(=O)OCC(=O)c2ccc(OC(=O)c3ccco3)cc2)cc1 returned LDHA block 4.
`CC1CCc2nn(CC(=O)NCc3ccco3)cc2C1` (stereo unspecified) gave TDP1 cell noCPT inconclusive, DT40 TDP1 CPT 21µM*, Gal4-VP16 FLuc inconclusive, IL-1B inflam inh -7, RORgamma inh 29% and LDHA block 3.
Screening COc1ccc2c(c1)OC[C@H]1[C@H]2N2C(=O)c3cc(OC)ccc3NC(=O)[C@@]2(C)[C@H]1c1ccccc1 returned TDP1 cell noCPT inconclusive, DT40 TDP1 CPT inconclusive, IL-1B inflam inh 0 and LDHA block -6.
For Cn1c(SCc2nc(-c3ccccc3)no2)nnc1-c1cccs1 the results were TDP1 cell noCPT 2%, DT40 TDP1 CPT -22%, Gal4-VP16 FLuc -2%, IL-1B inflam inh 3, RORgamma inh inconclusive and LDHA block -2.
COc1ccc(/C=N/Nc2cc(C)nc3ccc(OC)cc23)c(OC)c1 was read as TDP1 cell noCPT 5.8µM*, DT40 TDP1 CPT 12µM*, Gal4-VP16 FLuc 10µM*, IL-1B inflam inh -104*, RORgamma inh 11µM* and LDHA block -8.
`CC(C)(C)C(=O)Nc1ccc2oc(-c3cccnc3)nc2c1` gave LDHA block -11.
Screening CC[C@@H]1CCC[C@@H](O)[C@@H](C)C(=O)O[C@H](C)[C@@H](C)C/C=C(C)/C(OC)=C\C(=O)N(C)C([C@@H](C)CC)C(=O)N(C)[C@@H](C(C)C)C(=O)N(C)[C@@H](COC)C(=O)N2CCC[C@H]2C(=O)N(C)[C@@H](C(C)C)C(=O)N2CCC[C@H]2C(=O)O1 (stereo partly specified) returned TDP1 cell noCPT 0.21µM*, DT40 TDP1 CPT 0.15µM*, IL-1B inflam inh 18 and LDHA block -5.
N#CCC(=O)N/N=C\c1ccccc1OC/C=C/c1ccccc1 was read as TDP1 cell noCPT 4.1µM*, DT40 TDP1 CPT 5.8µM*, Gal4-VP16 FLuc -2%, IL-1B inflam inh -28, RORgamma inh 1% and LDHA block -4.
For Cc1cc(C)nc(/N=C(\N)N(Cc2ccccc2)Cc2ccccc2)n1 the results were TDP1 cell noCPT inconclusive, DT40 TDP1 CPT inconclusive, Gal4-VP16 FLuc -9%, IL-1B inflam inh -72*, RORgamma inh 11µM* and LDHA block -14.
`CN(CC(=O)Nc1ccccc1Cl)C(=O)c1cccc(S(=O)(=O)N2CCN(c3ccccc3)CC2)c1` gave TDP1 cell noCPT inconclusive, DT40 TDP1 CPT inconclusive, IL-1B inflam inh -20 and LDHA block -4.
For COc1cccc2nc3c(C(=O)NCCN(C)C)cccc3cc12 the results were TDP1 cell noCPT 0.18µM*, DT40 TDP1 CPT 0.16µM*, IL-1B inflam inh -97* and LDHA block 13.

High-throughput results from PubChem.
